Viability and inhibition data for 39 compounds are collected here from PubChem BioAssay.

Active and inactive are the calls of the source. No stated cut-off is given here; in the data, active means inhibition above about 31%; inactive means the rest.

One assay in a line: reversal of MRP1-mediated doxorubicin resistance, pilot screen, H69AR cells, doxorubicin co-treatment (AID 601). To be noted: H69AR cells, CellTiter-Glo, 72 h; compound alone cytotoxicity; at 10 µM. For orientation: ATP-based viability assays read luminescence as a measure of living cells.
By viability is commonly meant a per cent measure of how many cells are alive, often set against a control. `CCOC(=O)c1sc(NC(=O)c2c(C)nn(Cc3ccccc3)c2C)cc1C`: the viability came to 38.1%.
Consider `Cc1nn(-c2nc3ccccc3s2)c(C)c1Oc1ccccc1O`, for which the viability is 60%.
Consider `Cc1cc(C)c2c(n1)nn1c(N3CCN(c4ccccc4C)CC3)cc(C)nc21`, for which the viability turned out to be 73.1%.
On the same count and under the same terms, for `COc1ccc(-c2noc(CCC(=O)NCCCN3CCC(Cc4ccccc4)CC3)n2)cc1` the value was 63%; for `Cc1[nH]nc(N=CC2=C(O)CC(C)(C)CC2=O)c1-c1ccc(Cl)cc1`, 40.1%; for `c1ccc2c(-c3nc(C4CCCCC4)no3)cc(-c3ccncc3)nc2c1`, 43.6%.
`CCCc1nc2ccccc2c(=O)n1NC(=O)c1c(O)c2cccc3c2n(c1=O)CCC3`: the viability worked out at 66%.
As to `Cc1csc2ncc(C(=O)Nc3ccccc3Cl)c(=O)n12`, the viability was 48.3%.
Still for that read-out and setting: for `CN1CC=C2C(C#N)=C(N)C(C#N)(C#N)[C@H](c3cccc(Cl)c3)C2C1` (stereo partly drawn) the value was 54.7%.
In the case of `O=C(NC1CCc2ccccc21)C1CCN(S(=O)(=O)c2ccc(-n3cnnn3)cc2)CC1` (stereo not drawn), the viability was 55%.
`N#CC(C(=O)C1CCCCC1)c1nc2ccccc2[nH]1` (stereo not drawn): the viability was found to be 56.1%.
In the case of `Cc1nc2ccccc2c(=O)n1NC(=O)c1c(O)c2c(n(CC(C)C)c1=O)CCCC2`, the viability is 49.1%.
In the case of `COc1ccc(Br)cc1C1N2CC3(C)CN1CC(C)(C2)C3=O` (stereo not drawn), the viability is 54.3%.
In the case of `CCn1cc(C(=O)OCC(=O)OC2CC(C)CCC2C(C)C)c(=O)c2ccc(C)nc21` (stereo not drawn), the viability came to 44.7%.
For `CCCNC(=O)c1c(N)n(-c2cc(OC)cc(OC)c2)c2nc3ccccc3nc12`, the viability was found to be 57.6%.
Take `CCCc1cc(-c2n[nH]c(C)c2-c2ccc(C(=O)OCC)o2)c(O)cc1O`: the viability was 28%.
For `N#CC1=C(N)n2c(s/c(=C\c3ccco3)c2=O)=C(C#N)C1c1ccco1` (stereo not drawn), the viability was 47.4%.
For the compound `CC1=C(C(=O)OC2CCCCC2)C(c2ccc(C)o2)C2=C(CC(C)(C)CC2=O)N1` (stereo not drawn), the viability stood at 50.5%.
For the compound `O=C(Nc1sc2c(c1C(=O)NCc1ccco1)CCCC2)c1ccc2c(c1)OCO2`, the viability is 61.4%.
Consider `COc1ccc(CC(=O)NCc2cccs2)cc1`, for which the viability came to 60.5%.
On the same count and under the same terms, as for `COc1ccc(/C=N/n2cc(-c3ccc(OC)cc3)nc2N)cc1`, the figure is 53.3%; as for `CCn1c(CNc2ccc(OC)cc2)nnc1SCC(=O)c1ccc(OC)cc1`, 50.8%.
Still for that read-out and setting: for `Cc1ccccc1OCCCN1C(=O)C(=O)c2cccc(C)c21` the value was 33%; for `CCOC(=O)c1sc(NC(=O)CSc2n[nH]c(-c3ccccc3)n2)c(C#N)c1C`, 41.3%.
Consider `CCSc1nnc(NC(=O)c2ccccn2)s1`, for which the viability was found to be 20.8%.
In the case of `CCOc1cccc(-n2nnnc2-c2ccc(OC)cc2)c1`, the viability came out at 12.5%.
Consider `O=C(NCc1ccco1)c1cc2c(s1)CSC2`, for which the viability came to 57.3%.
Consider `CC(=O)c1ccccc1Oc1nc(CN2CCOCC2)nc2scc(-c3cccs3)c12`, for which the viability was 49.9%.
In the case of `C=CCn1c(N)c(C(=O)OC(C)(C)C)c2nc3ccccc3nc21`, the viability is 50.8%.
The same measure, in the same setting: as for `CCOC(=O)c1sc(Nc2nc3c(OC)cccc3s2)nc1C`, the figure is 59.2%; as for `COc1ccc(N2CCN(Cc3cc(=O)oc4cc(C)c(Cl)c(C)c34)CC2)cc1`, 74.8%.
Take `O=C(c1cc(-c2ccco2)nn1-c1cccc(Cl)c1)N1CCCCC1`: the viability was 53.3%.
As for `CCOC(=O)c1sc2nc(N3CCCC3)c3c(c2c1N)CC(C)(C)OC3`, the viability is 53.1%.
Same read-out and setting: for `CCC(Sc1nc2n[nH]c(C)c2c(=N)n1-c1cc(Cl)ccc1C)C(=O)N1CCOCC1` (stereo not drawn) the value was 46.3%; for `O=C(Nc1ccc(F)cc1)N(Cc1ccco1)Cc1cc2cc3c(cc2[nH]c1=O)OCO3`, 55%; for `N#CC1=C(SCC(=O)NC23CC4CC(CC(C4)C2)C3)NC(=O)C(C#N)C12CCCCC2` (stereo not drawn), 35.8%.
On to `CCOC(=O)c1nnc2cc(-c3ccc(Br)cc3)nn2c1C`, for which the viability was found to be 49.7%.
`CCOC(=O)c1c(NC(=O)Cn2c(C)nc3ccccc32)sc2c1CCC2`: the viability worked out at 57.8%.
For `COc1ccc(C2=NOC(C(=O)Nc3cc(Br)ccc3O)C2)cc1OC` (stereo not drawn), the viability was 60.1%.

The next assay can be described thus: 384-well plate pilot, post-Golgi transport modulator project, inhibition of yeast transport mutant growth (AID 636). To be noted: absorbance 615 nm, about 18 h, stronger effect = higher value.
Usually inhibition stands for the change of the read-out against control, counted positive when it falls. In the case of `CCOC(=O)c1sc(NC(=O)c2c(C)nn(Cc3ccccc3)c2C)cc1C`, the inhibition was -10% (inactive).
On the same count and under the same terms, as for `Cc1nn(-c2nc3ccccc3s2)c(C)c1Oc1ccccc1O`, the figure is -6.13% (inactive); as for `Cc1cc(C)c2c(n1)nn1c(N3CCN(c4ccccc4C)CC3)cc(C)nc21`, 1.18% (inactive).
Consider `COc1ccc(-c2noc(CCC(=O)NCCCN3CCC(Cc4ccccc4)CC3)n2)cc1`, for which the inhibition was 1.05% (inactive).
The same measure, in the same setting: as for `Cc1[nH]nc(N=CC2=C(O)CC(C)(C)CC2=O)c1-c1ccc(Cl)cc1`, the figure is 6.8% (inactive); as for `c1ccc2c(-c3nc(C4CCCCC4)no3)cc(-c3ccncc3)nc2c1`, 45.3% (active).
Consider `CCCc1nc2ccccc2c(=O)n1NC(=O)c1c(O)c2cccc3c2n(c1=O)CCC3`, for which the inhibition was -5.2% (inactive).
In the case of `Cc1csc2ncc(C(=O)Nc3ccccc3Cl)c(=O)n12`, the inhibition is -4.13% (inactive).
Take `CN1CC=C2C(C#N)=C(N)C(C#N)(C#N)[C@H](c3cccc(Cl)c3)C2C1` (stereo partly drawn): the inhibition is -4.27% (inactive).
For the compound `O=C(NC1CCc2ccccc21)C1CCN(S(=O)(=O)c2ccc(-n3cnnn3)cc2)CC1` (stereo not drawn), the inhibition was -2.63% (inactive).
For the compound `N#CC(C(=O)C1CCCCC1)c1nc2ccccc2[nH]1` (stereo not drawn), the inhibition is 0.66% (inactive).
Turning to `Cc1nc2ccccc2c(=O)n1NC(=O)c1c(O)c2c(n(CC(C)C)c1=O)CCCC2`, the inhibition was -1.84% (inactive).
Consider `COc1ccc(Br)cc1C1N2CC3(C)CN1CC(C)(C2)C3=O` (stereo not drawn), for which the inhibition was -5.97% (inactive).
Regarding `CCn1cc(C(=O)OCC(=O)OC2CC(C)CCC2C(C)C)c(=O)c2ccc(C)nc21` (stereo not drawn), the inhibition is 78.4% (active).
`CCCNC(=O)c1c(N)n(-c2cc(OC)cc(OC)c2)c2nc3ccccc3nc12`: the inhibition is -3.87% (inactive).
Consider `CCCc1cc(-c2n[nH]c(C)c2-c2ccc(C(=O)OCC)o2)c(O)cc1O`, for which the inhibition is -4.74% (inactive).
On the same count and under the same terms, for `N#CC1=C(N)n2c(s/c(=C\c3ccco3)c2=O)=C(C#N)C1c1ccco1` (stereo not drawn) the value was 0.13% (inactive); for `CC1=C(C(=O)OC2CCCCC2)C(c2ccc(C)o2)C2=C(CC(C)(C)CC2=O)N1` (stereo not drawn), 0.38% (inactive); for `O=C(Nc1sc2c(c1C(=O)NCc1ccco1)CCCC2)c1ccc2c(c1)OCO2`, 1.22% (inactive).
`COc1ccc(CC(=O)NCc2cccs2)cc1`: the inhibition was -4% (inactive).
For `COc1ccc(/C=N/n2cc(-c3ccc(OC)cc3)nc2N)cc1`, the inhibition was -1.41% (inactive).
Consider `CCn1c(CNc2ccc(OC)cc2)nnc1SCC(=O)c1ccc(OC)cc1`, for which the inhibition was -3.64% (inactive).
Take `Cc1ccccc1OCCCN1C(=O)C(=O)c2cccc(C)c21`: the inhibition is 2.56% (inactive).
For the compound `CCOC(=O)c1sc(NC(=O)CSc2n[nH]c(-c3ccccc3)n2)c(C#N)c1C`, the inhibition is -6.27% (inactive).
Same read-out and setting: for `CCSc1nnc(NC(=O)c2ccccn2)s1` the value was 4.03% (inactive); for `CCOc1cccc(-n2nnnc2-c2ccc(OC)cc2)c1`, -1.04% (inactive).
Take `O=C(NCc1ccco1)c1cc2c(s1)CSC2`: the inhibition was -0.92% (inactive).
On to `CC(=O)c1ccccc1Oc1nc(CN2CCOCC2)nc2scc(-c3cccs3)c12`, for which the inhibition was -8.24% (inactive).
For `C=CCn1c(N)c(C(=O)OC(C)(C)C)c2nc3ccccc3nc21`, the inhibition is 0.66% (inactive).
The same measure, in the same setting: for `CCOC(=O)c1sc(Nc2nc3c(OC)cccc3s2)nc1C` the value was 0.13% (inactive); for `COc1ccc(N2CCN(Cc3cc(=O)oc4cc(C)c(Cl)c(C)c34)CC2)cc1`, -7.33% (inactive).
On to `O=C(c1cc(-c2ccco2)nn1-c1cccc(Cl)c1)N1CCCCC1`, for which the inhibition was -2.24% (inactive).
Consider `CCOC(=O)c1sc2nc(N3CCCC3)c3c(c2c1N)CC(C)(C)OC3`, for which the inhibition is -7.92% (inactive).
As for `CCC(Sc1nc2n[nH]c(C)c2c(=N)n1-c1cc(Cl)ccc1C)C(=O)N1CCOCC1` (stereo not drawn), the inhibition was 2.37% (inactive).
Turning to `O=C(Nc1ccc(F)cc1)N(Cc1ccco1)Cc1cc2cc3c(cc2[nH]c1=O)OCO3`, the inhibition is -6.32% (inactive).
Turning to `N#CC1=C(SCC(=O)NC23CC4CC(CC(C4)C2)C3)NC(=O)C(C#N)C12CCCCC2` (stereo not drawn), the inhibition is -5.48% (inactive).
On the same count and under the same terms, as for `CCOC(=O)c1nnc2cc(-c3ccc(Br)cc3)nn2c1C`, the figure is 4.55% (inactive).
On the same count and under the same terms, for `CCOC(=O)c1c(NC(=O)Cn2c(C)nc3ccccc32)sc2c1CCC2` the value was -4.53% (inactive).
Turning to `COc1ccc(C2=NOC(C(=O)Nc3cc(Br)ccc3O)C2)cc1OC` (stereo not drawn), the inhibition was -6.76% (inactive).
